Bioassay records as filed in PubChem.
FBW7 act – activators of human E3 ligase FBW7. Q969H0. AlphaScreen FBW7–phospho-cyclin E peptide binding, activator screen. normalized activity (activation), % at 26.1 µM. 650,000 tested, 0.13% active. AID 1259310; in the data active = normalized activity above about 1.9%;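 note: purified mutant Fbw7 with reduced substrate affinity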
Target sequence (Q969H0 whole entry, looked up): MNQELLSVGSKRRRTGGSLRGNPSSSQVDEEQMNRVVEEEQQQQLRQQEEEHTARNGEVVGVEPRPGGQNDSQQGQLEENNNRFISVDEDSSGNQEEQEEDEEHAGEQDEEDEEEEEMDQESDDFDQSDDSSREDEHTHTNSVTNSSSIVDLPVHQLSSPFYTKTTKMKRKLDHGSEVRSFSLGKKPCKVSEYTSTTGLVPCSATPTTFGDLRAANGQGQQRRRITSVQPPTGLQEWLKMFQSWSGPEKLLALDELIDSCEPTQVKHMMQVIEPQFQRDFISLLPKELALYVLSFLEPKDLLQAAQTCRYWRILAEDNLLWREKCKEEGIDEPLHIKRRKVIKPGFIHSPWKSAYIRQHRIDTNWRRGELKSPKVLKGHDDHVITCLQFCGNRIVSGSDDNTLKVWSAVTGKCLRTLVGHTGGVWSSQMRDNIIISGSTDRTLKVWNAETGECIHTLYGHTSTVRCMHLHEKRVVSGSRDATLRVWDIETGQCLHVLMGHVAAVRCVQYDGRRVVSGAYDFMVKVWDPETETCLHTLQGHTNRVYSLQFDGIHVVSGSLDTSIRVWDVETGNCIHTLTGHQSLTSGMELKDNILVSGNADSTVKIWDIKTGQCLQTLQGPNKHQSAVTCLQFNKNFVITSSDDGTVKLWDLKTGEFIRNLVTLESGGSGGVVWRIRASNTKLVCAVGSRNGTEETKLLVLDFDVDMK
GPR151 ag – activates the human receptor GPR151 | Q8TDV0 | PathHunter beta-arrestin GPR151 cells, luminescence | activation, % at 11.2 µM | 650,000 tested, 1% active | AID 1508602; in the data active = activation above about 4.9%
MITF primary – human MITF inhibition, primary screen. O75030. AlphaScreen MITF homodimerization, bead proximity signal. inhibition, % at 2.6 µM. 650,000 tested, 0.91% active; in the data active = inhibition above about 50%
TEAD-YAP block – TEAD-YAP interaction inhibition; 640,000 tested, 1.4% active; HEK-TIYL cells, TEAD-Gal4/YAP UAS-luciferase luminescence; inhibition, % at 9.12 µM; in the data active = inhibition above about 32%
A number is an active result; – = inactive; · = no result given; ! = repeats disagree. Only some compounds are listed: those with a hit (about 3.5% of all), similar ones and a draw of the others.

SMILES	FBW7 act	GPR151 ag	MITF primary	TEAD-YAP block
COC(=O)c1cn[nH]c1NC(=S)Nc1ccc(Br)cc1	–	–	–	39
COc1ccc(C2=CC(c3ccc(OC)cc3OC)n3ncnc3N2)cc1 (stereo not given)	–	–	–	56
O=C(CCCn1c(SCc2nc3ccccc3[nH]2)nc2ccsc2c1=O)NCCc1ccccc1	–	–	–	–
CCCNC(=O)C(=O)N/N=C/c1ccc(OC)cc1	–	–	–	–
COCCOC(=O)C1=C(C)N(C)C(=O)NC1c1cccc([N+](=O)[O-])c1 (stereo not given)	–	–	–	–
c1cc(-n2cnc3c(NC4CC4)nc(NCCN4CCOCC4)nc32)cs1	–	–	–	41
COc1cc(CN(C)C2CCN(C)CC2)c([N+](=O)[O-])cc1OC	–	–	–	–
COc1cc(OC)cc(C(=O)OCC(=O)c2ccccc2Cl)c1	–	–	–	–
COC(=O)c1ccccc1NC(=O)c1cccc(Cl)c1	–	–	–	–
COc1cccc(-c2cc(C(=O)N3CCCC3)no2)c1	–	–	–	38
O=C(Nc1ccc(O)cc1)c1scc2c1CCCC2	–	–	–	68.3
CCC(=O)Nc1cccc2ncccc12	–	–	–	–
COc1cc(OC)cc(C(CNc2ncnc3c2ncn3[C@@H]2O[C@H](CO)[C@H](O)C2O)c2ccccc2C)c1 (stereo not given in full)	–	–	–	–
O=C(O)c1cccc(COc2cccc(Cl)c2)c1	–	–	–	–
Cc1ccccc1C1(CC(=O)N(C)CCc2cnn(C)c2)CC(=O)N(C2CC2)C1=O (stereo not given)	–	–	–	–
CCOC(=O)c1csc(NC(=O)c2ccc(S(=O)(=O)N3CCc4ccccc43)cc2)n1	–	–	–	35
CCCNc1nc(Nc2cccnc2)nc2c1ncn2-c1ccsc1	–	–	–	61
CC(C)Oc1ccc(Br)cc1C(=O)N/N=C/c1ccc2c(c1)OCO2	–	–	–	39.6
CCC(=O)Nc1cc(-c2nc3cc(C(C)C)ccc3o2)ccc1Cl	–	–	–	45.7
CC(C)(C)c1ccc(-c2nc(-c3ccccn3)no2)cc1	–	–	–	96
COc1ccc2c(c1)c(C)c(C)n2CCc1ccc(C)nc1	–	–	–	50.1
FC(F)(F)c1cccc(CNc2nc(Nc3ccncc3)nc3c2ncn3-c2ccccc2)c1	–	–	–	–
Cc1ccc(-n2ncc3c(SCC(=O)NC(C)C)ncnc32)c(C)c1	–	–	–	–
OCCNc1nc(Nc2ccc3ncccc3c2)nc2c1ncn2-c1ccccc1	–	–	–	45
Fc1cc(-c2nc(Nc3ccc(-n4cnc(-c5ccccn5)c4)cc3)ncc2F)cc(N2CCOCC2)c1	–	–	–	54
SMILES	FBW7 act	GPR151 ag	MITF primary	TEAD-YAP block
COc1cccc(C(=O)N(CC(=O)Nc2sc(C)c(C)c2C(N)=O)C2CCCC2)c1	–	–	–	40.6
Cc1ccc(S(=O)(=O)N/N=C/c2ccc(OCC(=O)NC3CCCCC3)cc2)cc1	–	–	–	–
CCOc1ccc(N2CSC3=C(C#N)C(c4ccco4)CC(=O)N3C2)cc1 (stereo not given)	–	–	69	–
C=CCOC(=O)C1=C(C)NC(=O)NC1c1ccc(O)c([N+](=O)[O-])c1 (stereo not given)	–	–	–	–
CCOC(=O)COc1ccc2c3c(c(=O)oc2c1)CCCCC3	–	–	–	–
CCOC(=O)C(=N/O)/C(C)=N/NC(=O)c1cc(OC)c(OC)c(OC)c1	–	–	–	41
Cc1ccc(CSc2nc(=O)n(CCCO)c3c2CCC3)cc1	–	–	–	–
COc1cccc([C@@H]2Oc3ccc(OC)cc3[C@H](O)C2O)c1 (stereo not given in full)	–	–	–	·
CCc1ccc(NC(=O)CSc2nnc(-c3ccc(N)cc3)n2C)cc1	–	–	–	–
Cc1ncc(CO)c(/C=N/NC(=O)CCCOc2ccc(Cl)cc2Cl)c1O	–	–	–	54.6
CCOC(=O)C(C#N)C(=O)c1ccc(N2C(=O)c3ccccc3C2=O)cc1 (stereo not given)	–	–	–	–
Cc1csc(C(=O)O)c1NC(=O)c1ccc(F)cc1	–	–	–	–
O=C(NCCCc1ccccc1)C1CCN(C(=O)N2CCOc3ccc(Cl)cc32)CC1	–	–	–	–
CCCCC/C=C/C(=O)Nc1ccccc1	–	–	–	–
CCOC(=O)N1CCc2c(sc(N)c2C(=O)Nc2ccccc2OCC)C1	–	–	–	32
COc1ccc(CNC(=O)Cc2nn(C)c(=O)c3ccccc23)cc1	–	–	–	38
COc1ccc(C(=O)O/N=C(\N)c2ccc(OC)c(OC)c2)c(OC)c1	–	–	–	–
COc1ccccc1N1CCN(C(=O)c2c(-c3ccccc3)noc2C)CC1	–	–	–	44
Cc1noc(-c2ccc(NC(=O)c3cccnc3)cc2)n1	–	–	–	43
Cc1ccn2cc(-c3cc4ccccc4oc3=O)nc2c1	–	–	–	–
COC(=O)c1cc(Nc2cccc(OC)c2)c2cc(Cl)ccc2n1	–	–	–	38
O=C1NC(=S)N/C1=C/c1ccc(O)c(O)c1	–	–	87	–
COC(=O)COc1ccc(S(=O)(=O)Nc2ccc(C(N)=O)cc2)cc1C	–	–	–	–
CCOc1ccc(Nc2nc(N3CCOCC3)c3ccccc3n2)cc1	–	–	–	–
Nc1nnc(SCc2ccc(Br)cc2)s1	–	–	–	–
SMILES	FBW7 act	GPR151 ag	MITF primary	TEAD-YAP block
Cc1ccc2nc(-c3cc(N)cc(N)c3)oc2c1	–	–	–	56
Cc1ccc(-c2ncn(-c3ccc(Nc4ncc5cccc(-c6ccc(C)nc6)c5n4)cc3)n2)cn1	2.3	–	–	–
CCCCC[C@H]1O[C@H]1C/C=C\C/C=C\C/C=C\CCCC(=O)O	·	–	–	·
O=C(Nc1cccc2ccc(-n3cccc3)nc12)c1ccco1	–	–	–	–
COc1ccc(S(=O)(=O)Nc2cc3c(C(C)=O)c(C)oc3c3ccccc23)cc1	–	–	–	68.7
COc1ccc(/C=C\C(=O)Nc2c3c(nn2-c2ccc(F)cc2)CSC3)cc1OC	–	–	–	–
COc1ccc(CNc2nc(Nc3ccc(N4CCOCC4)cc3)nc3cc(OC)c(OC)cc23)cc1	–	–	–	–
Cc1ccc(-n2c(O)c(C=Nc3ccc(S(N)(=O)=O)cc3)c3ccccc3c2=O)cc1C	–	–	–	80
CC(C)CC(=O)N1CCC2(CCC(CNC(=O)/C=C/c3ccccc3F)O2)CC1 (stereo not given)	–	–	–	–
COc1cc(NCC2CCCCC2)cc(OC)c1	–	–	–	–
